# Screen size: about 360,000 compounds; about 16,000 (4.4%) were called active. Roughly 9% stayed inconclusive and do not appear here. The full list was thinned out, with actives kept by preference. A number with no mark means an inactive call. Calls follow the shape of the dose curve; as a rule, active = well fitted inhibition curve with a large enough effect; inconclusive = small, poorly fitted or top-dose-only effect; inactive = no such curve, though single readings can be large or run the other way.
# Biological target: Bromodomain adjacent to zinc finger domain protein 2B (Homo sapiens) (UniProt Q9UIF8)
# Assay: qHTS Assay for Inhibitors of BAZ2B; also: nearly all actives have a fitted effect of over 60% in size
# Conditions: AlphaScreen BAZ2B-H3K14Ac peptide displacement; series mostly up to 114 µM; activity change, negative = inhibition: at the top concentration
# Method in brief: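 AlphaScreen displacement of biotin-H3(5-23)K14Ac peptide (50 nM final) from BAZ2B (50 nM final) in PBS pH 7.4, 0.01% Tween-20; complex preformed 30 min RT, then compounds (top 110 uM) 30 min RT, beads 20 min dark.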
# % is scaled to controls: 0 for no effect and ±100 for the full control effect; potency is read from the fitted curve at half-maximal effect.
# Chain of Bromodomain adjacent to zinc finger domain protein 2B (Homo sapiens) (Q9UIF8 whole entry, looked up, the tested form may be a part): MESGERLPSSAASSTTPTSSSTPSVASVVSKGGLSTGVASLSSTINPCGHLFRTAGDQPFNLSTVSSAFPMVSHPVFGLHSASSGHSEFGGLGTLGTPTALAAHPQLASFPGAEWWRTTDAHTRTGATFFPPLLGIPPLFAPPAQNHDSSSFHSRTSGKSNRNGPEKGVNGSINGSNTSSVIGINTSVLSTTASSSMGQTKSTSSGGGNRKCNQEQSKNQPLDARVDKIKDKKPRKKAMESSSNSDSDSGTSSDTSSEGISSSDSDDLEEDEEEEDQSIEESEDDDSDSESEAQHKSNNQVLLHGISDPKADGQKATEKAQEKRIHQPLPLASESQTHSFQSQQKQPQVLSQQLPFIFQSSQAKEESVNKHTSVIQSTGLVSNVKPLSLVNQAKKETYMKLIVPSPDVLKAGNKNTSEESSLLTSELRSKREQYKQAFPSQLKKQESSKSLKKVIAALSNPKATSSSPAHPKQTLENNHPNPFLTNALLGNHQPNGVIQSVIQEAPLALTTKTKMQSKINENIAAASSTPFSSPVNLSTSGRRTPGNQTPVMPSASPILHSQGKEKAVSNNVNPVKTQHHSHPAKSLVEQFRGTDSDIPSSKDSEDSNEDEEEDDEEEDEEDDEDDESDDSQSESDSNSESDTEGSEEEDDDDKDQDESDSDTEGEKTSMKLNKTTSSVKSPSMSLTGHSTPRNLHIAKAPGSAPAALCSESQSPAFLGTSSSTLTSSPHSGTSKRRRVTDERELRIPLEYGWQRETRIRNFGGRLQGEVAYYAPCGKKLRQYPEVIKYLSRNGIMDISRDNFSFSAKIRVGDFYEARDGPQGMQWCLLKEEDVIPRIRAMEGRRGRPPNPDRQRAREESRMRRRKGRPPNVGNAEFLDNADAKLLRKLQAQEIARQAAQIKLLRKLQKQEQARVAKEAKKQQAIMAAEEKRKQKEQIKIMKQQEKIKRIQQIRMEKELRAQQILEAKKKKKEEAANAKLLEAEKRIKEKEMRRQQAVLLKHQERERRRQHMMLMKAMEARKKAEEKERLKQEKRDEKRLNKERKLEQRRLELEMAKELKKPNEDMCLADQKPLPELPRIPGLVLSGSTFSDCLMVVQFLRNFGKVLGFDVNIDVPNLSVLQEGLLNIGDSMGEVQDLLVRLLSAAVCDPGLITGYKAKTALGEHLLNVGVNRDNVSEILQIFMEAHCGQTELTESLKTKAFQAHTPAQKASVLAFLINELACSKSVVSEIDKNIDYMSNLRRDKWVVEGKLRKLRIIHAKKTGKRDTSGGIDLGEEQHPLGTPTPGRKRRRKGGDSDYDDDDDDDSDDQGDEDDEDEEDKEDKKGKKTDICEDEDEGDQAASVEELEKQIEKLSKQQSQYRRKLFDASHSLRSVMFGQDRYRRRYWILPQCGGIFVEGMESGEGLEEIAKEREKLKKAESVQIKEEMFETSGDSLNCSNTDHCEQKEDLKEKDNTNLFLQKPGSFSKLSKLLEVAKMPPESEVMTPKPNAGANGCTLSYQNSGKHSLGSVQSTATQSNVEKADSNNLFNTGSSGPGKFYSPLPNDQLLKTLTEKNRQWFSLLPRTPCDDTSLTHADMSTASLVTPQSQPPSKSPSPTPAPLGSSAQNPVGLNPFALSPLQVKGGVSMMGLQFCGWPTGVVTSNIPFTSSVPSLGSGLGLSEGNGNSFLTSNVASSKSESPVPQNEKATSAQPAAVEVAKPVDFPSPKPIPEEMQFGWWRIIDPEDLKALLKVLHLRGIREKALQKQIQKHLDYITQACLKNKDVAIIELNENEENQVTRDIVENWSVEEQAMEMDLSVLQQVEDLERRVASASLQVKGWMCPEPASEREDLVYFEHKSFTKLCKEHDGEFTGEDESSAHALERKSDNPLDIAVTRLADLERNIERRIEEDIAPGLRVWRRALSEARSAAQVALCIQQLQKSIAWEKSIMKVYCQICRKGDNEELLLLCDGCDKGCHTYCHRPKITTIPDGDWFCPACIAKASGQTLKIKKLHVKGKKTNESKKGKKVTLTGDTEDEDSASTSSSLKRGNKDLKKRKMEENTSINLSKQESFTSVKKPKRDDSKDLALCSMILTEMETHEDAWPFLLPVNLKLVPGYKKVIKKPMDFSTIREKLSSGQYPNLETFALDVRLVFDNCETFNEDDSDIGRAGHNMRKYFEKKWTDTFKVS
Compound,"activity change, negative = inhibition",Potency
O=C(c1ccc(C(F)(F)F)cc1)N1CCC(c2nc(-c3ccc(S(=O)(=O)N4CCCC4)cc3)no2)CC1,-9.31%,–
COc1cc2c3c(c1)/C(=C1/SC(=S)NC1=O)C(=O)N3C(C)(C)C=C2C,–,44.7 µM (active)
Oc1c(C=Nc2cccc3nsnc23)ccc2ccccc12,–,50.1 µM (active)
CCN1CCC2(CC1)N=C(c1ccc(F)cc1)C(=S)N2C(=O)c1ccc(C)cc1,–,44.7 µM (active)
CC(=O)c1sc(N2C(=O)c3oc4ccccc4c(=O)c3C2c2ccc(C)cc2)nc1C (centres undefined),0.549%,–
C/C(=N\NC(N)=S)c1cccnc1,-1.17%,–
O=C(Nc1ccc2nc(SCCOc3ccccc3Cl)sc2c1)c1ccco1,-28.6%,–
O=C(N/N=C/c1c[nH]c2ccccc12)c1cc2ccccc2o1,-23.5%,–
CCCCNC(=O)C1CCCN(c2nnc(C)c3c(C)n(-c4ccc(Cl)cc4)nc23)C1 (centres undefined),-11.8%,–
COc1ccc(Cl)cc1C(=O)Nc1ccc(N(C)C(C)=O)cc1,-1.13%,–
CSc1ccc(CCNC(=O)c2ccc3c(c2)nc2n3CCOC2)cc1,4.23%,–
Cc1ccc2c(Cl)c(C(=O)Nc3nn[nH]n3)sc2c1,–,50.1 µM (active)
O=C(CN1CCCCCC1)Nc1ccc(Br)cc1[N+](=O)[O-],–,15.8 µM (active)
NC1=NN(c2cccc(C(=O)O)c2)C(=O)C1,-32.4%,–
O=C(CSc1nnc(COc2ccc(Cl)cc2)n1Cc1ccco1)N1CCNC1=O,-2.72%,–
COc1ccc(-c2c(C#Cc3ccccc3)c3ccccc3n2C)cc1,84%,–
O=c1[nH]c(NCCO)nnc1Cc1ccc(Cl)cc1,-11.6%,–
CCOC(=O)c1cnc2c(C)cc(Cl)cc2c1NCCc1ccc(OC)c(OC)c1,–,inactive
Cc1ccc(S(=O)(=O)N(Cc2nc(-c3ccc(Cl)cc3)no2)C2CCCCC2)cc1,-2.47%,–
COc1cc(OC)cc(C(=O)NCCc2csc3nc(-c4ccccc4F)nn23)c1,-3.6%,–
O=C(NCc1ccccc1Cl)c1cccn1-c1nnc(N2CCCCC2)s1,-15%,–
O=C(CSc1ncn[nH]1)NCc1ccc2c(c1)OCO2,-10.9%,–
C=CCNC(=O)c1csc(-c2ccccc2)n1,-24.1%,–
CN(CC(=O)Nc1ccccc1F)S(=O)(=O)c1ccc2c(c1)c(=O)n(C)c(=O)n2C,4.31% [at 57.1 µM],–
c1ccc(C2c3[nH]c4ccccc4c3CCN2Cc2cccn2-c2cccnc2)nc1 (centres undefined),–,31.6 µM (active)

Compound,"activity change, negative = inhibition",Potency
O=C(c1cc2c(s1)CCC2)N1CCN(c2ccccc2)CC1,–,56.2 µM (active)
COc1cc(NC(=O)Cn2nc(-c3ccc(C)c(C)c3)ccc2=O)cc(OC)c1,-3.69%,–
Cc1ccc(C(=O)Nc2c(C(=O)NC(C)(C)C)oc3ccccc23)cc1,11% [at 57.1 µM],–
COc1cc(/C=C2/C(=O)NN(c3ccc(F)cc3)C2=O)cc([N+](=O)[O-])c1O,–,39.8 µM (active)
COc1ccc(NC(=O)CSc2nccn2C2CCCC2)cc1OC,-26.7%,–
Cc1nn(-c2ccc(N3CCCCC3)nn2)c(C)c1CCC(=O)NCc1ccc(F)cc1,–,79.4 µM (active)
N#C/C(=C/c1cccc([N+](=O)[O-])c1)c1nnc2n1CCCCC2,-6.09%,–
Cc1ccc(CN2CCN(c3ncccn3)CC2)c(C)c1,–,50.1 µM (active)
COc1ccc(-n2c(=O)c3sc4ccccc4c3n(CC(=O)Nc3cccc(C)c3)c2=O)cc1,-6.4%,–
CCOc1ccc(-c2cc(C)n3nc(C(=O)Nc4ccc(C)c(C)c4)cc3n2)cc1,-6.73%,–
NC(=O)C1=C[C@H](c2csc3ccccc23)C[C@H](OCc2ccc(CO)cc2)O1,-1.46%,–
Cc1cccc(OCC(=O)N(Cc2ccc(C(C)C)cc2)Cc2ccco2)c1C,42%,–
COc1cc(-c2nn3c(-c4cccc(C)c4)nnc3s2)cc(OC)c1OC,-1.78%,–
CC(=O)c1ccc(NC(=O)c2nc3nc(C)cc(C(F)F)n3n2)cc1,0.583%,–
COc1cccc(S(=O)(=O)NCc2ccc(C(=O)NCc3ccccn3)cc2)c1,-1.71%,–
COc1cccc(CNC(=O)C(=O)NCC(c2cccs2)S(=O)(=O)c2ccccc2)c1 (centres undefined),30.7%,–
COc1ccc(CCNCc2c(C(=O)O)c(C)n(Cc3cccc(C)c3)c2C)cc1OC,-16.7%,–
Cc1cccc(C2=N/C(=C/c3cccs3)C(=O)O2)c1,-24.5%,–
O=C(O)c1cccc(NC(=S)N/N=C/c2c[nH]c3ccccc23)c1,-21.7%,–
CN(C(=O)COC(=O)c1cc(-c2ccco2)nc2ccccc12)C1CCS(=O)(=O)C1 (centres undefined),–,39.8 µM (active)
CCCN(CCC)CCCNC(=O)Cn1ncc2c3ccccc3n(Cc3ccccc3)c2c1=O,-11.5%,–
COc1ccc(C(=O)CSc2c(C(C)C)cnc3c2c(=O)n(C)c(=O)n3C)cc1,-7.25%,–
O=C(Nc1ccc(S(=O)(=O)N2CCC(c3nc4ccccc4s3)CC2)cc1)c1ccccc1F,0.985%,–
O=C(COC(=O)c1ccc(F)cc1F)Nc1ncccn1,–,50.1 µM (active)
Cc1ccccc1CCNC(=O)C1CCN(c2nc3ccccc3nc2C(F)(F)F)CC1,-0.372%,–

Compound,"activity change, negative = inhibition",Potency
COc1ccc(-n2c(SCC(=O)Nc3ccc(Cl)c(C)c3)nc3n[nH]c(C)c3c2=N)cc1,-4.47%,–
Cc1nnc(N2CCC(C(=O)Nc3ccc(F)cc3)CC2)c2nn(-c3ccc(Cl)cc3)c(C)c12,-3.82%,–
CCOc1ccccc1N1CCN(C(=O)c2ccc3[nH]c(C)c(C)c3c2)CC1,–,44.7 µM (active)
Oc1c(C(c2ccccn2)N2CCOCC2)ccc2cccnc12 (centres undefined),–,3.16 µM (active)
CCOC(=O)c1c(NC(=O)c2cc(CC)on2)sc(C(C)=O)c1C,2.03%,–
Cc1ccc(C(=O)CC2(O)C(=O)N(CCc3ccccc3)c3ccc(Br)cc32)cc1 (centres undefined),-13.9%,–
CC(=O)c1ccc(NS(=O)(=O)c2ccc(-c3cc(C)no3)s2)cc1,-3.44%,–
Cc1ccc(NC(=S)Nc2ncccc2C)c(C)c1,–,44.7 µM (active)
COc1cccc(NC(=O)C2C(c3ccccc3)C2(Cl)Cl)c1 (centres undefined),3.62%,–
O=C(NC(=S)Nc1cc(C(F)(F)F)ccc1N1CCOCC1)c1ccc(-c2cccc(Cl)c2)o1,-35.6%,–
COC(=O)c1cc(C(=O)NC(C)C2CC3CCC2C3)cc([N+](=O)[O-])c1 (centres undefined),-28.5%,–
COc1ccc(-n2nnc(-c3nsc(NC(=O)c4ccc(C)c(C)c4)n3)c2C)cc1Cl,-1.44%,–
O=c1cc2nc(-c3ccccc3)nc(SCCOc3ccc(Cl)cc3)n2[nH]1,–,50.1 µM (active)
O=C(COC(=O)c1ccccc1SCC(=O)N1CCCC1)Nc1ccccc1OC(F)F,3.45%,–
C/C(=N\NC(N)=S)c1ccncc1,–,50.1 µM (active)
O=C(CCc1ccccc1)NCCc1cccs1,13.8%,–
CCOc1ccccc1CNS(=O)(=O)c1cc(-c2cc(C)no2)ccc1C,0.315%,–
Cc1nc(NC(=O)c2cccc(Cl)c2)sc1-c1csc(Nc2cccc(Cl)c2)n1,-13.5%,–
COc1cccc(CNC(=O)CCc2nc(-c3ccc(C)cc3)no2)c1,-3.1%,–
COc1ccc(-c2c3c(=O)n(C)c(=O)n(C)c3c3c(C)nc4ccccc4n23)cc1,4.79%,–
CSc1nnc(NC(=O)c2nc(S(=O)(=O)Cc3ccc(C)cc3)ncc2Cl)s1,–,56.2 µM (active)
O=c1[nH]n(-c2ccc([N+](=O)[O-])cc2)c(=O)c2ccccc12,20.8%,–
CCOC(=O)c1c(NC(=O)c2cc(-c3ccc(Cl)cc3)on2)sc2c1CCCC2,-0.226%,–
COc1ccccc1N1CCN(c2ccc([N+](=O)[O-])nc2)CC1,-22%,–
CN(C)c1cccc(C(=O)Nc2nc3ccc(S(=O)(=O)NC(C)(C)C)cc3s2)c1,-20.8%,–

Compound,"activity change, negative = inhibition",Potency
CC1CCCN(c2csc3ccc(F)cc3c2=O)C1 (centres undefined),-14.5%,–
COc1ccc(Cn2c(C(=O)O)c(CNCCc3cccs3)c3ccc(OC)cc32)cc1,-35.3%,–
CCN(CCCNC(=O)Cn1ncc2c([nH]c3ccccc32)c1=O)c1cccc(C)c1,-10.1%,–
CCCCN(CC)CCCNC(=O)c1nn(C)c2c1CSc1ccccc1-2,5.53%,–
COc1ccc(N2CCN(C(=O)C3CCN(C(=O)c4ccccc4Cl)CC3)CC2)cc1,1.59%,–
CN(Cc1ccccc1)c1ccc(-c2nc(-c3ccccc3)no2)cc1[N+](=O)[O-],-22.6%,–
CCOc1ccc(S(=O)(=O)c2cn(Cc3ccccc3)c3ccc(OCC)cc3c2=O)cc1,-2.47%,–
O=[N+]([O-])c1ccc(Oc2ccc(F)cc2Br)c2ccncc12,–,31.6 µM (active)
O=C(CN1CCCCCC1)Nc1ccc(Br)cc1Br,18.9%,–
CCCCN1C(=O)/C(=C/C=C2/C=Cc3ccccc3N2CC)SC1=S,-28.8%,–
CCOC(=O)c1c(C)[nH]c(C)c1S(=O)(=O)N1CCC(C(=O)Nc2ccc(C)c(Cl)c2)CC1,2.17%,–
COc1ccc(NC(=O)[C@H](NC(=O)[C@@H]2Cc3ccccc3CN2)c2ccccc2)cc1,-11.2%,–
Cc1cccc(N2CCN(C(=O)CCn3c(=O)c4cccn4c4cccnc43)CC2C)c1 (centres undefined),-36.6%,–
CN(CC#CCC(c1ccccc1)c1ccccc1)C(C)(C)C,-34.8%,–
CCOC(=O)N1CCc2c(sc(NCc3cccc(F)c3)c2C(=O)Nc2ccccc2OCC)C1,-24.5%,–
CC(C)(C)OC(=O)N/N=C/c1cn(-c2ccccc2)nc1-c1cccnc1,3.33%,–
Cn1c(Nc2ccccc2)cc(=O)n(C)c1=O,5.28%,–
COc1ccc(-n2cc(-c3ccccc3)c3c(=S)nc[nH]c32)cc1,–,79.4 µM (active)
O=S(=O)(c1ccc(Br)cc1)c1nnn2c1nc(N1CCOCC1)c1sccc12,-12.7%,–
CN(Cc1ccccc1)c1ncnc2onc(-c3ccc(F)cc3)c12,35.9% [at 57.1 µM],–
CCOC(=O)c1csc(NC(=O)Nc2cccc(OC)c2)n1,-4.77%,–
CCN1CCc2nc3sc(C(=O)Nc4ccccc4OC(F)(F)F)c(N)c3cc2C1,-35%,–
Cc1oc(-c2ccccc2F)nc1CN1CCC(C(=O)NCCc2ccc(Cl)cc2)CC1,-11.5%,–
COc1ccc(SCc2cc(=O)c3ccc(C)c(C)c3[nH]2)cc1,8.96%,–
